Calb FLC: affects C. albicans growth with fluconazole. growth inhibition, % (concentration not given with the values). 0.57% of 300,000 active. C. albicans CaCi-2 (fluconazole-resistant clinical isolate) + fluconazole, Alamar Blue growth, 48 h;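 active = growth inhibition above about 58% in most replicates, limit read from the data, passing the limit was not always enough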;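 note: all wells also contain fluconazole at 8 µg/ml as a sub-toxic cotreatment; 0% = median of DMSO wells and 100% = median of geldanamycin control wells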
tim10-1 inh: growth inhibitors of tim10-1 mutant yeast | S. cerevisiae tim10-1 ts strain growth, BacTiter-Glo, 24 h | inhibition, % at 20 µM | 2.2% of 330,000 active | AID 463190;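 active = inhibition of at least 40%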;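 note: mutant grown at 25 °C; 0% = DMSO wells with yeast and 100% = wells holding no yeast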
tim23-1 inh: inhibits growth of tim23-1 mutant yeast; S. cerevisiae tim23-1 growth, BacTiter-Glo luminescence, 24 h; 1.3% of 330,000 active; inhibition, % at 20 µM;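 active = growth inhibition of the mutant yeast at or above 50%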;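 note: temperature-sensitive mutant grown at 25 °C; plate controls were DMSO-treated mutant yeast for no effect and medium wells lacking yeast for full effect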
PfHsp90 set2: inhibits growth of yeast expressing Plasmodium falciparum Hsp90; S. cerevisiae expressing PfHsp90, BacTiter-Glo ATP, 48 h; yeast lacking PDR1 and PDR3 efflux regulators; inhibition, % at 9.4 µM; 0.32% of 310,000 active;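 active = every replicate shows inhibition above about 80%, whatever the replicate mean, limit read from the data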;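 note: 0% = DMSO neutral controls and 100% = 20 µM radicicol positive controls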
TIM10 inh: growth inhibitors of TIM10 yeast strain | S. cerevisiae TIM10 strain growth, BacTiter-Glo luminescence, 24 h | inhibition, % at 10 µM | 1.4% of 330,000 active | AID 463195;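 active = inhibition of 40% or more at the single tested concentration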;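 note: wild-type TIM10 isogenic control strain grown at permissive 25 °C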
SKKanGAS inh: blocks kanamycin growth of S. pyogenes SKKanGAS strain | BacTiter-Glo, 6 h | inhibition, % at 7.5 µM | 1.3% of 300,000 active;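 active = mean replicate score, as percent of positive control median, at least 50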;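 note: strain carries kanamycin resistance gene driven by streptokinase promoter and grows in 40 µg/ml kanamycin; loss of luminescence reflects streptokinase promoter inhibition or plain growth inhibition; 0% = median of DMSO wells and 100% = positive control at its reference dose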
tim10-1 confirm: confirmation of tim10-1 mutant yeast growth inhibitors; 56% of 7,400 active; S. cerevisiae tim10-1 ts strain growth, BacTiter-Glo, 24 h; shares compounds with tim10-1 inh; inhibition, % at 20 µM; AID 463213;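 active = inhibition of yeast growth at or above a set limit in either of two repeat tests at 20 µM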;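 note: tim10-1 mutant grown at permissive 25 °C to find synthetic lethal compounds; 0% = DMSO yeast wells and 100% = medium wells without yeast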
TIM10 conf: TIM10 yeast growth inhibition, confirmed | shares compounds with TIM10 inh | S. cerevisiae tim10 strain growth, BacTiter-Glo luminescence, 24 h | inhibition, % at 10 µM | 63% of 4,600 active | AID 463215;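 active = inhibition of yeast growth at or above a set limit in either of two replicates at 10 µM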;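 note: this counterscreen used the strain with wild-type TIM10; 0% = yeast with DMSO and 100% = medium wells lacking yeast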
tim23-1 confirm: tim23-1 yeast growth inhibition, confirmed. S. cerevisiae tim23-1 growth, BacTiter-Glo luminescence, 24 h. 83% of 4,400 active. shares compounds with tim23-1 inh. inhibition, % at 20 µM;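 active = inhibition above about 39% in either of two replicate wells at 20 µM, limit read from the data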;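 note: temperature-sensitive tim23-1 mutant grown at 25 °C; 0% = DMSO wells with yeast and 100% = medium wells without yeast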
* marks the source's active call; other numbers are inactive results; u = inconclusive; x = not tested or not shown; ! = repeats disagree. Most compounds without a hit are left out; they make up all but 4.7% or so of the library.

SMILES | Calb FLC | tim10-1 inh | tim23-1 inh | PfHsp90 set2 | TIM10 inh | SKKanGAS inh | tim10-1 confirm | tim23-1 confirm | others
CCOc1ccc(C2C(C(=O)c3ccc(C)o3)=C(O)C(=O)N2c2cc(C)on2)cc1OC (stereo not drawn) | -3 | 4 | 10 | 14 | 4 | 4 | x | x
Cc1cccc(C(=O)NC(=S)NCc2ccccc2)c1 | 2 | 8 | 28 | -35 | 8 | 4 | x | x
O=c1/c(=C/c2ccco2)sc2nc(-c3ccccc3Br)nn12 | x | 45* | 57* | 3 | 64* | x | 41* | 45* | TIM10 conf=51*
Nc1ncnc2c1C1(CCCCC1)Cc1ccccc1-2 | 3 | 42* | 50* | 0 | 29 | -1 | 30 | 27
O=C1NC(=S)S/C1=C/c1ccc(N2CCOCC2)o1 | 19 | -1 | -1 | 7 | 7 | 26 | x | x
Cc1cccc(N=N/C(=C\O)C(=O)c2ccc(Br)cc2)c1 | -12 | 57* | 64* | -79 | 36 | 53* | 52* | 44*
Cc1onc(-c2ccccc2)c1-c1nc2cc(Cl)ccc2c(=O)o1 | -14 | 43* | 68* | 7 | 19 | 11 | 18 | 53*
N/C(=N\OC(=O)CCc1ccccc1)c1ccccc1Cl | 4 | 64* | 56* | -7 | 47* | 8 | 60* | 48* | TIM10 conf=42*
NC(=O)c1nsc(C(=O)N(Cc2cccnc2)C(C(=O)NCc2ccc(F)cc2)c2ccc(O)cc2)c1N (stereo not drawn) | 4 | -13 | -7 | 16 | 2 | 1 | x | x
COc1ccc(C(=O)COC(=O)c2cccc(-n3cnnn3)c2)c(OC)c1 | -2 | -9 | -18 | -2 | -15 | -4 | x | x
CCOC(OCC)c1cn(Cc2ccc3c(c2)C(=O)c2ccccc2C3=O)nn1 | 12 | 44* | 61* | x | 37 | -8 | 16 | 78*
O=C1C(C2=C(O)c3ccccc3C2=O)=Nc2ccccc21 | -20 | 51* | 62* | -1 | 56* | 12 | 19 | 73* | TIM10 conf=54*
CNC(=O)c1c(NC(=O)c2ccco2)sc2c1CCCC2 | 29 | 58* | 58* | 1 | 26 | u | 39* | 48*
CCOC(=O)C1=C(C)N=c2s/c(=C/c3ccc(OCC(=O)O)c(OC)c3)c(=O)n2C1c1ccc(Cl)cc1 (stereo not drawn) | -6 | 56* | 50* | -21 | 31 | 52* | 46* | 53*
N#C/C(=C\c1cccc(Oc2ccccc2)c1)C(=O)N1CCOCC1 | 14 | 81* | 80* | 100* | 82* | 2 | 80* | 76* | TIM10 conf=78*
O=C(CN1C(=O)c2ccccc2S1(=O)=O)Nc1cc(S(=O)(=O)N2CCCCC2)ccc1Cl | x | 2 | 5 | 20 | 8 | x | x | x
Oc1ccccc1-c1cc(-c2ccccc2Cl)[nH]n1 | -35 | 73* | 76* | x | 64* | x | 53* | 12 | TIM10 conf=58*
CCN(C[C@H]1N[C@@](Cc2ccccc2)(C(=O)OC)[C@H]2C(=O)N(Cc3ccccc3)C(=O)[C@@H]12)C(=O)Nc1ccc(C(F)(F)F)cc1 | x | 76* | 70* | 4 | 72* | x | 81* | 75* | TIM10 conf=69*
COc1ccc(C2=CCN3CCCCC3C2)c(-c2ccc(OC)c(OC)c2)c1 (stereo not drawn) | x | 14 | 12 | -20 | 5 | x | x | x
Cc1c(C(=O)N(CCO)Cc2ccccc2)oc2c(F)cccc12 | -5 | 13 | 22 | 21 | -8 | -6 | x | x
COc1ccc(Br)cc1CN(C)CC(O)COc1ccc(Br)cc1 (stereo not drawn) | 4 | 12 | 3 | -76 | 8 | 3 | x | x
S=C1CC2CCCC(C2)N1 (stereo not drawn) | x | x | x | -11 | x | x | x | x
CC(C)CC(=O)Nc1ccc2c(c1)nc(CCN1CCOCC1)n2C | 0 | -3 | 8 | 6 | 11 | 5 | x | x
NNc1ccc(S(=O)(=O)N2CCCCC2)cn1 | -9 | 10 | 26 | 22 | -7 | x | x | x
COc1ccccc1CNC(=O)CCCc1nnc2n(C)c(=O)c3sccc3n12 | -5 | -1 | 14 | 8 | 7 | 1 | x | x
SMILES | Calb FLC | tim10-1 inh | tim23-1 inh | PfHsp90 set2 | TIM10 inh | SKKanGAS inh | tim10-1 confirm | tim23-1 confirm | others
CCc1nnc(NC(=O)CSc2nc3cc4c(cc3cc2C)OCCO4)s1 | 0 | 13 | -19 | 20 | -22 | 7 | x | x
COc1ccccc1C1CCN(c2ccc(CO)cc2[N+](=O)[O-])CC1 | 23 | 64* | 64* | -6 | 42* | -10 | 61* | 73* | TIM10 conf=36*
Cc1cccc(/C(N)=N/OC(=O)N2c3ccccc3Sc3ccccc32)c1 | 18 | 65* | 60* | -24 | 83* | 10 | 52* | 45* | TIM10 conf=-32
O=C(Nc1cc(Cl)ccc1Cl)c1ccco1 | -7 | 9 | 17 | 45 | -6 | 3 | x | x
CC[C@]12C(=O)N(C)C[C@H]([C@@H]3C(=O)N(C)C(=O)[C@@H]31)N2C(=O)c1ccc(Cl)c(Cl)c1 | x | x | x | -7 | x | x | x | x
Cc1ccc(C)c(NC(=S)N/N=C2/CCCCc3ccccc32)c1 | -3 | 54* | 57* | -35 | 45* | 55* | 35* | 44* | TIM10 conf=-1
S=C(NCCc1ccccc1)NC1CCC(NC(=S)NCCc2ccccc2)CC1 (stereo not drawn) | -40 | 6 | -8 | -11 | -6 | -5 | x | x
Cc1c(NC(=S)NNC(=O)CCC(=O)O)c(=O)n(-c2ccccc2)n1C | -2 | -7 | 0 | -6 | -5 | -14 | x | x
Cc1cccc(C(=O)O/N=C(\N)c2cccc([N+](=O)[O-])c2)c1 | u | 74* | 53* | 5 | 58* | 0 | 80* | 51* | TIM10 conf=49*
COc1ccc(C(=O)Nc2nnc(SCC(=O)NCc3ccco3)s2)c(OC)c1 | 0 | 14 | 9 | 0 | 9 | 24 | x | x
CC(=O)NS(=O)(=O)c1ccc(NC(=S)NC(=O)Cc2ccccc2)cc1 | -15 | -5 | -5 | -1 | -6 | -9 | x | x
Fc1ccccc1/C=N/n1c(C2CCCCC2)n[nH]c1=S | 20 | 43* | 65* | -16 | 48* | 4 | 35* | 61* | TIM10 conf=51*
COc1ccc(NC(=O)CN(C)CC(=O)NCC(=O)Nc2ccc(F)cc2)cc1 | 4 | -15 | -7 | x | -1 | -2 | x | x
COc1ccccc1C(CNC(=O)CN1C(=O)NC(C)(c2ccc3ccccc3c2)C1=O)N1CCCC1 (stereo not drawn) | x | x | x | -14 | x | x | x | x
Cc1cn([C@H]2C[C@H](O)[C@@H](CCC(=O)NCc3ccccc3)O2)c(=O)[nH]c1=O | x | x | x | 26 | x | x | x | x
COc1cccc(/C=N/NC(=S)NC2CC3CCC2C3)c1OC (stereo not drawn) | -1 | -12 | 4 | -9 | 17 | 3 | x | x

Screens (PubChem BioAssay)
